12 compounds from PubChem BioAssay (Tox21) can be followed below.

Records with an inconclusive call do not appear. Calls of active or inactive are those of the source. Unless noted, the call rests on the fitted dose curve; in most records, active means well fitted curve in the direction sought with a large enough effect in the repeat runs; inconclusive means weak or mixed curves; inactive means no such curve, though single readings can be large; an effect the other way counts as inactive or inconclusive.

The target of test [1] is Estrogen receptor (Homo sapiens) (UniProt P03372). Kind of test: qHTS assay to identify small molecule antagonists of the estrogen receptor alpha (ER-alpha) signaling pathway using the BG1 cell line in the presence of 0.1 nM 17-beta-estradiol (AID 1259244). Further: nearly all actives have a fitted effect of over 50% in size. Further: potency means the concentration at half of the fitted maximal effect. In short, it runs like this: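 After 5 days in hormone-depleted medium (charcoal-stripped serum, no phenol red), VM7Luc4E2 cells were seeded, incubated 24 h, then co-treated with compound and 0.1 nM (final) estradiol for 22 h before luminescence detection.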

Test [2] can be described thus: qHTS assay to identify small molecule HDAC inhibitors (AID 1259364). Further: top concentration of the series differs between compounds; nearly all actives have a fitted effect of over 45% in size. In short, it runs like this: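 Homogeneous cell-based luminescent assay of endogenous class I/II HDAC activity; HCT-116 cells, 2 h compound exposure, 30 min HDAC-Glo development at RT.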
A general note: In qHTS, concentration-response curves come from the screen itself.

Test [3] is described as follows: qHTS assay to identify small molecule HDAC inhibitors - cell viability counter screen (AID 1259365). Further: series mostly up to about 92 µM; nearly all actives have a fitted effect of over 50% in size. The method in brief:
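Wild-type HCT-116 cells were seeded at 1,500 per well, incubated overnight at 37 C, then exposed to compounds in DMSO for 2hr. Viability was read by CellTiter-Glo luminescence after 30min at room temperature.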

A short description of test [4]: qHTS assay to identify small molecule agonists of the sonic hedgehog signaling (Shh) pathway - cell viability counter screen (AID 1259366). Further: nearly all actives have a fitted effect of over 50% in size. Further: potency means the concentration at half of the fitted maximal effect. In short, it runs like this: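 NIH/3T3-derived 3T3 Gli1-Luc cells (stable Gli1-responsive firefly luciferase reporter) were seeded, rested 4 hr at 37 C/5% CO2, then exposed to compounds in DMSO for 24 hr; viability was read by CellTiter-Fluor fluorescence in the same wells.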

Test [5] in a line: qHTS assay to identify small molecule antagonists of the sonic hedgehog signaling (Shh) pathway - cell viability counter screen (AID 1259367). Further: nearly all actives have a fitted effect of over 55% in size. Further: potency means the concentration at half of the fitted maximal effect. The method in brief:
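Seed 3T3 Gli1-Luc cells at 2,000 per well; incubate 4 hr; add compound in DMSO, then conditioned medium; incubate at 37C with 5% CO2; add CellTiter-Fluor after 23 hr; read fluorescence 1 hr later.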

The nature of test [6]: qHTS assay to identify small molecule agonists of the sonic hedgehog signaling (Shh) pathway (AID 1259368; calls by dose curve; further: series mostly up to about 92 µM; nearly all actives have a fitted effect of over 15% in size). In short, it runs like this: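 Steps: seed 3T3 Gli1-Luc cells, incubate 4 hr at 37 C, pin-transfer compounds in DMSO alongside a positive control, incubate 24 hr, add luciferase detection reagent, wait 30 min at room temperature, read luminescence.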
Test [7] can be described thus: qHTS assay to identify small molecule antagonists of the sonic hedgehog signaling (Shh) pathway (AID 1259369; calls by dose curve; further: nearly all actives have a fitted effect of over 45% in size; further: potency means the concentration at half of the fitted maximal effect). In short, it runs like this: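 Inhibition of Shh signalling is measured as reduced Gli1-response-element firefly luciferase output in an NIH/3T3-derived stable reporter clone stimulated with conditioned medium for 24hr.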
The target in test [8] is Estrogen receptor beta (Homo sapiens) (UniProt Q92731). As to the kind of experiment: qHTS assay to identify small molecule agonists of the estrogen receptor beta (ER-beta) signaling pathway (AID 1259377; active means well fitted activation curve with a large enough effect in the signal ratio in the repeat runs, not every such curve was filed as active; the % refers to the signal ratio). In short, it runs like this:
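ER-beta-UAS-bla HEK293T (GripTite) cells carrying a UAS-driven beta-lactamase reporter, in medium with 2% charcoal-stripped FBS, were exposed to compounds for 16 hr at 37C; LiveBLAzer B/G FRET substrate was then added and fluorescence read after 2 hours at room temperature.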

Test [9] shares this target. As to the kind of experiment: qHTS assay to identify small molecule antagonists of the estrogen receptor beta (ER-beta) signaling pathway (AID 1259378; active means well fitted inhibition curve with a large enough effect in the signal ratio in the repeat runs, not every such curve was filed as active; the % refers to the signal ratio; further: potency means the concentration at half of the fitted maximal effect). In short, it runs like this:
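ER-beta-UAS-bla HEK293T cells in 2% charcoal-stripped FBS medium treated with compound plus 1nM final 17-beta-estradiol for 16 hr at 37C. Beta-lactamase reporter read by FRET substrate fluorescence after 2 hours at room temperature.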

A short description of test [10]: qHTS assay to identify small molecule agonists of the androgen receptor (AR) signaling pathway in the presence of an antagonist - cell viability counter screen (AID 1259379). Further: nearly all actives have a fitted effect of over 25% in size. Further: potency means the concentration at half of the fitted maximal effect. In short, it runs like this:
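Fluorescence from CellTiter-Fluor, added after 15 hr and read 1 hr later, gave cell viability. Cells were MDA-kb2 exposed to compounds (15 concentrations) in the presence of 3.0uM nilutamide at 37C, 0% CO2.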

The nature of test [11]: qHTS assay to identify small molecule antagonists of the estrogen receptor beta (ER-beta) signaling pathway - cell viability counter screen (AID 1259382). Further: series mostly up to about 92 µM; nearly all actives have a fitted effect of over 55% in size. In short, it runs like this:
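Following a 6 hr plating period, HEK293T cells carrying a UAS-driven beta-lactamase reporter under ER-beta control received compounds and 1nM E2 (final). After 16 hr at 37C and 2 hr substrate loading, CellTiter-Glo luminescence indicated viability.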

For test [12], the target named is Estrogen receptor (Homo sapiens) (UniProt P03372). As to the kind of experiment: qHTS assay to identify small molecule agonists of the estrogen receptor alpha (ER-alpha) signaling pathway in the presence of an antagonist (AID 1259383; calls by dose curve; further: top concentration of the series differs between compounds; nearly all actives have a fitted effect of over 15% in size). The method in brief: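 Cells are hormone-deprived for 5 days (charcoal-stripped FBS, no phenol red), plated for 24hr, spiked with 10.0nM ICI-182,780, then dosed at 15 concentrations. After 22hr at 37C, ONE-Glo luminescence reports ERE-luciferase activity.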

In test [13] the target is Thyrotropin receptor (Homo sapiens) (UniProt P16473). As to the kind of experiment: qHTS assay to identify small molecule antagonists of the thyroid stimulating hormone receptor (TSHR) signaling pathway (AID 1259385; calls by dose curve; further: nearly all actives have a fitted effect of over 20% in size). The method in brief:
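TSHR-HEK293 cells (800/well) plated 18 h, then compounds with Ro20-1724 and TSH at 1.5 ng/mL final, 30 min at room temperature. cAMP quantified by HTRF (cAMP-d2/anti-cAMP-cryptate, 1 h); 15 concentrations in triplicate.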

The nature of test [14]: qHTS assay to identify small molecule antagonists of the androgen receptor (AR) signaling pathway using the MDA cell line in the presence of 0.5 nM R1881 - cell viability counter screen (AID 1259242). Further: nearly all actives have a fitted effect of over 45% in size. In short, it runs like this: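 Cytotoxicity toward MDA-kb2 cells is measured by CellTiter-Fluor live-cell protease fluorescence after 16 hr compound exposure at 37C in the presence of 0.5 nM R1881 stimulator.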

The nature of test [15]: qHTS assay to identify small molecule phospholipidosis (PLD) inducers (AID 1259344; active means well fitted curve in the direction sought with a large enough effect; an effect the other way counts as inactive or inconclusive). In short, it runs like this:
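Quantitative HTS in HepG2: compound plus LipidTOX Red dye for 24 h, paraformaldehyde fixation with Hoechst 33342, widefield high-content imaging; amiodarone as positive and DMSO as negative control.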

The nature of test [16]: qHTS assay to identify small molecule agonists or antagonists of the thyroid stimulating hormone receptor (TSHR) signaling pathway - wild type cell line counter screen (AID 1259384; calls by dose curve). In short, it runs like this: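 Wild-type Hek293 cells, 800/well, 18 h at 37C, then compound with Ro20-1724 for 30 min RT. cAMP by HTRF (cAMP-d2/anti-cAMP cryptate), 1 h RT, fluorescence read. 15 concentrations, triplicates.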

The nature of test [17]: qHTS assay to identify small molecule agonists of the estrogen receptor beta (ER-beta) signaling pathway - cell viability counter screen (AID 1259380). Further: nearly all actives have a fitted effect of over 30% in size. Further: potency means the concentration at half of the fitted maximal effect. The method in brief: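 Same-well viability counter screen. Cells: ER-beta-UAS-bla HEK293T, plated 6 hr before compound, in 2% charcoal-stripped FBS. Compound exposure 16 hr, 37C; viability by CellTiter-Glo luminescence after 30 min at room temperature.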

Estrogen receptor beta (Homo sapiens), sequence (Q92731 whole entry, looked up): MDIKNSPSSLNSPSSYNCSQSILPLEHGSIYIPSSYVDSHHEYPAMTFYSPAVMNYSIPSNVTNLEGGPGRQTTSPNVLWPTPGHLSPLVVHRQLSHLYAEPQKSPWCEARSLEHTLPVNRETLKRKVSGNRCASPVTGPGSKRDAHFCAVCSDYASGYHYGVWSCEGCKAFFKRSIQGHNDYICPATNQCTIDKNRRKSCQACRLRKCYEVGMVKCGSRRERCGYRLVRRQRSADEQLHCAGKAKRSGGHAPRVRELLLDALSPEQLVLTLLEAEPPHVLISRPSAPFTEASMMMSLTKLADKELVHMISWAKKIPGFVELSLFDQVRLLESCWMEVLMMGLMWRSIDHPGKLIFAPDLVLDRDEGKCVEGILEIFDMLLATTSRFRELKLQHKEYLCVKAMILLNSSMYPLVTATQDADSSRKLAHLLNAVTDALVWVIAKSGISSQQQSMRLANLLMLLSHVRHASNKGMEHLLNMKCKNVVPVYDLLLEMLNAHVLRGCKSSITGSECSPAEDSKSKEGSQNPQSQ
Estrogen receptor (Homo sapiens), sequence (P03372 whole entry, looked up): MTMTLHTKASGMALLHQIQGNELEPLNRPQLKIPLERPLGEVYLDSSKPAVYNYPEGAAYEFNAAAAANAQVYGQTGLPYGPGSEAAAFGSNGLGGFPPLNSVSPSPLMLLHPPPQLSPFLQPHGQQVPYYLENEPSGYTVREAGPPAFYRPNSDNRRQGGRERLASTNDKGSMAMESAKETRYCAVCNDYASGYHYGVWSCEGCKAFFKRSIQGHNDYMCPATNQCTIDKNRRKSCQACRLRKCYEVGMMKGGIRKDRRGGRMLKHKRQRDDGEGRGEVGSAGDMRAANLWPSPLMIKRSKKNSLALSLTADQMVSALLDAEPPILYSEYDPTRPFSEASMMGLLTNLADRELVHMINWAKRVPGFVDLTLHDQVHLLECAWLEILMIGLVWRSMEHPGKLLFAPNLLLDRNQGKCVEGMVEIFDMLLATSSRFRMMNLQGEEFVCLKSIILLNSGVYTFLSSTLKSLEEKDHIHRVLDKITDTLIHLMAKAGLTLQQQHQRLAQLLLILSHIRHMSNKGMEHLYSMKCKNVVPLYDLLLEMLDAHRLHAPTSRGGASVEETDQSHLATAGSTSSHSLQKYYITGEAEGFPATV
Thyrotropin receptor (Homo sapiens), sequence (P16473 whole entry, looked up): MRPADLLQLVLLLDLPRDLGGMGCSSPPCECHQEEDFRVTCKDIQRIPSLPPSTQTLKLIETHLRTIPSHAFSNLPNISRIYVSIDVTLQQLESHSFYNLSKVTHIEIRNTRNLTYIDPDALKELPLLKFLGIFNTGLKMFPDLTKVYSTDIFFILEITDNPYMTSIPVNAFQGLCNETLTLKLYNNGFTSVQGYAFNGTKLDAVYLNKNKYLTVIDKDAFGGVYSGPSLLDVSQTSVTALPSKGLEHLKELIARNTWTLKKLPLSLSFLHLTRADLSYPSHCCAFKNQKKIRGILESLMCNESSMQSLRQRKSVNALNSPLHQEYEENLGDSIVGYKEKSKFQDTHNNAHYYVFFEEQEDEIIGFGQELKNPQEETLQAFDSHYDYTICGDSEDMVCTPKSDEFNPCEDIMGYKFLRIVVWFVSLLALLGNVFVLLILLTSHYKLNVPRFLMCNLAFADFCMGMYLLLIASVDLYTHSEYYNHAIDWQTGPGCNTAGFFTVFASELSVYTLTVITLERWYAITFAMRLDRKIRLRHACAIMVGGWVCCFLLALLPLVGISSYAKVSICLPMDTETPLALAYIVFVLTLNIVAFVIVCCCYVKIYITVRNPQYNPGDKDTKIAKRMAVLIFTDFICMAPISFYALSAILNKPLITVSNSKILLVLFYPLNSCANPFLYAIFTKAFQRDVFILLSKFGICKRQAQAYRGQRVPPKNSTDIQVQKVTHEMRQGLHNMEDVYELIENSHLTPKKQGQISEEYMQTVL

In the case of `CCCC(=O)OCC`, the Potency result in [1], in [2], in [4], in [5], in [8] and in test [9] was “inactive” in each case. The Potency result in [10], in test [11], in [12] and in test [13] was “inactive” each time. For the same compound, the call in test [3] and in [6] was inactive. In addition, the Potency in test [7] is 68.6 µM (active).

With `C[C@@H](C1=C(CCN(C)C)Cc2ccccc21)c1ccccn1`, the Potency entry in [14], in test [15], in test [5], in test [10], in test [11] and in test [16] was “inactive” in each case. Also, the Potency entry in [13] was “inactive”. Besides, the call in test [3] and in [6] was inactive.

As for `CC(=O)Nc1ccc(/C=N/NC(N)=S)cc1`, the Potency entry in test [15], in test [4], in test [5], in test [7], in test [10] and in test [17] was “inactive” throughout. Further, the Potency result in test [11] and in [16] was “inactive” each time. Moreover, the compound was called inactive in test [3] and in test [6].

Turning to `CC(C)c1cccc(C(C)C)c1NC(=O)NS(=O)(=O)c1cc(C(C)(C)O)co1`, the Potency entry in test [2], in test [4], in test [5], in test [7], in test [8] and in [9] was “inactive” throughout. The Potency result in test [10], in [17], in test [11], in test [16] and in test [13] was “inactive” each time. In addition, the outcome in test [3] and in test [6] was inactive.

`Oc1ccc(O)c2c(O)cccc12`: the Potency result in [1], in test [2], in test [4], in test [5], in test [7] and in test [9] was “inactive” throughout. For the same compound, the Potency result in test [17], in [11], in [12] and in test [13] was “inactive” throughout. Further, the compound was called inactive in test [3] and in [6].

`CC(Cc1cccc(C(F)(F)F)c1)NCCOC(=O)c1ccccc1` (stereo not given): the Potency result in [14], in [15], in test [2], in test [4], in test [5] and in test [10] was “inactive” in each case. Further, the Potency entry in test [11], in [16] and in test [13] was “inactive” each time. The compound was classed as inactive in test [6].

Take `CCC(=O)OC(C)(C)C1CC=C(C)CC1` (stereo not given): the Potency entry in test [14], in test [1], in test [2], in test [4], in test [5] and in test [7] was “inactive” throughout. Moreover, the Potency entry in test [8], in test [9], in test [10], in [17], in test [11] and in test [12] was “inactive” in each case. Besides, the Potency entry in [16] and in test [13] was “inactive” in each case. Moreover, the outcome in [6] was inactive.

As for `C=CC(=O)OCC(C)OCC(C)OCC(C)OC(=O)C=C` (stereo not given), the Potency entry in test [14], in test [1], in test [2], in [11] and in test [12] was “inactive” throughout. Besides, the compound was called inactive in test [3] and in test [6]. In addition, the Potency in test [4] was 24.3 µM (active); in test [5], 48.6 µM (active); in test [7], 9.69 µM (active); in test [9], 61.1 µM (active).

Take `C=CC(C)(CCC=C(C)C)OC(=O)c1ccccc1` (stereo not given): the Potency entry in test [14], in test [2], in test [4], in [5], in test [7] and in test [10] was “inactive” throughout. For the same compound, the Potency entry in test [17], in test [11], in test [16] and in test [13] was “inactive” throughout. In addition, the result in test [3] was inactive.

Turning to `COCCCCCCCCOCCC[Si](C)(O[Si](C)(C)C)O[Si](C)(C)C`, the Potency in test [1] and in [10] was 17.2 µM (active) in each case. The Potency result in test [2], in test [4], in test [5], in test [7], in test [8] and in test [11] was “inactive” each time. Moreover, the Potency result in [12], in [16] and in test [13] was “inactive” throughout. The call in test [3] and in [6] was inactive.

In the case of `CCCC(C)C`, the Potency entry in test [14], in test [1], in [2], in test [4], in test [5] and in test [7] was “inactive” each time. The Potency result in test [8], in [9], in test [10], in [11], in test [12] and in test [16] was “inactive” throughout. For the same compound, in test [13], the Potency result is “inactive”. Also, the outcome in test [3] and in test [6] was inactive. Besides, in test [17], the Potency was 61.8 µM (active).

On to `Oc1ccc(Cc2ccccc2)cc1`, for which the Potency result in test [14], in test [2], in [10], in [16] and in test [13] was “inactive” throughout. Besides, the result in test [3] and in test [6] was inactive.
